# According to ChEMBL document CHEMBL3988442, “University of Dundee, Small-Polar-MMV Screening Library” (2021):
# In all, about 69,000 compounds went through this assay and about 1,000 (1.4%) showed an effect of 50% or more. Shown is part of a subset that was picked to be rich in strong results.
# Tested on: Leishmania donovani
# Assay: Leishmania intramacrophage assay
# Type: functional, organism-based
# Parameters: scale not given: in the data most compounds retested in dose-response had high values
smiles,measurement,setting,value
Cc1cccc(S(=O)(=O)N2CCC3(CC2)CC(N(C)C)CO3)c1 (stereo not given),Percent Effect,"30.3 µM, […]",50.39%
CCOC1COC2(CCN(S(=O)(=O)c3cccc(F)c3)CC2)C1 (stereo not given),Percent Effect,"30 µM, 30.03 µM",-15.08%
CCOC1COC2(CCN(S(=O)(=O)c3cccc(C)c3)CC2)C1 (stereo not given),Percent Effect,"30.3 µM, […]",23.7%
CN(C)C1COC2(CCN(S(=O)(=O)c3ccc(F)cc3)CC2)C1.O=C(O)C(F)(F)F (stereo not given),Percent Effect,"30.3 µM, […]",52.86%
COC1COC2(CCN(S(=O)(=O)c3ccc(F)cc3)CC2)C1 (stereo not given),Percent Effect,"30.3 µM, […]",5.953%
CCOC1COC2(CCN(S(=O)(=O)c3ccc(F)cc3)CC2)C1 (stereo not given),Percent Effect,"30.3 µM, […]",12.78%
CC(Oc1ccccc1C#N)C(=O)NC1CC1 (stereo not given),Percent Effect,"30.3 µM, […]",8.957%
Cc1cnn(C2CN(c3nc(C)cc(N(C)C)n3)C2)c1,Percent Effect,"30.3 µM, […]",24.16%
CN(Cc1noc2c1CCCC2)C(=O)CN1C(=O)COc2ccccc21,Percent Effect,"30.3 µM, […]",18.25%
CN(CCc1noc(C2CC2)n1)C(=O)CN1C(=O)COc2ccccc21,Percent Effect,"30.3 µM, […]",99.57%
CC1CCN(CC(=O)N(C)CCc2noc(C3CC3)n2)C1=O (stereo not given),Percent Effect,"30.3 µM, […]",26.42%
CC(C)Oc1ncccc1CNC(=O)c1ccccn1,Percent Effect,"30.3 µM, […]",-8.458%
CN(Cc1ccc(F)c(F)c1)Cc1cc2c(cc1Br)OCCO2,Percent Effect,"30.3 µM, […]",17.19%
c1cc(CNCC2Cn3nncc3CO2)ccn1 (stereo not given),Percent Effect,"30.3 µM, […]",1.96%
Cc1ccc(CNCC2Cn3nncc3CO2)o1 (stereo not given),Percent Effect,"30.3 µM, […]",8.133%
c1coc(CNCC2Cn3nncc3CO2)c1 (stereo not given),Percent Effect,"30.3 µM, […]",55.14%
CCNc1ccnc(NCC2(N(C)C)CCOCC2)n1,Percent Effect,"30.3 µM, […]",31.76%
CCc1ncc(C(=O)N2CC(Oc3ccccc3Cl)C2)cn1,Percent Effect,"30.3 µM, […]",18.16%
COCCN1C[C@H]2CCN(C(=O)c3cc(C)on3)CC[C@H]2S1(=O)=O,Percent Effect,"30.3 µM, […]",-11.97%
Cc1ccc(CNC(=O)NCc2csc(C)n2)cn1,Percent Effect,"30 µM, 30.03 µM",22.66%
Cc1nnc2n1CCN(CCCS(=O)(=O)c1ccccc1)C2,Percent Effect,"30.3 µM, […]",27.12%
CCN(CC)c1ncnc2c1CCN(CC1CCOCC1)CC2.O=C(O)C(F)(F)F,Percent Effect,"30.3 µM, […]",50.25%
CCN(C)c1ncnc2c1CCN(CC1CCOC1)CC2.O=C(O)C(F)(F)F (stereo not given),Percent Effect,"30.3 µM, […]",-1.105%
CN(C)c1ncnc2c1CCN(CC1CCOCC1)CC2.O=C(O)C(F)(F)F,Percent Effect,"30.3 µM, […]",3.553%
Cc1ccc(CN2CCn3c(CNS(C)(=O)=O)nnc3C2)s1,Percent Effect,"30.3 µM, […]",21.51%
COc1cc(OC)nc(N2CCC3(CC2)OCCCC3O)n1 (stereo not given),Percent Effect,"30.3 µM, […]",12.31%
c1cc(-c2ccc(CN3CCCC4(CCNC4)C3)s2)[nH]n1 (stereo not given),Percent Effect,"30.3 µM, […]",24.83%
Fc1cnccc1CN1CCCC2(CCN(c3ncccn3)CC2)C1.O=C(O)C(F)(F)F,Percent Effect,"30.3 µM, […]",6.498%
Cc1cc(C(C)NCCN2CCC(N(C)C)CC2)c(C)s1 (stereo not given),Percent Effect,"30.3 µM, […]",59.42%
Cc1cc(Br)cnc1NCCN1CCC(N(C)C)CC1,Percent Effect,"30.3 µM, […]",96.65%
CC(NCCN1CCC(N(C)C)CC1)c1ccc(Cl)s1 (stereo not given),Percent Effect,"30.3 µM, […]",43.03%
COC1CCN(CCNc2ncc(Br)cc2C)CC1,Percent Effect,"30.3 µM, […]",-8.998%
CC(=O)N1CCN(CCNc2ncc(Br)cc2C)CC1,Percent Effect,"30.3 µM, […]",1.457%
CC(NCCN1CCC(N(C)C)CC1)c1ccc(F)cc1N(C)C (stereo not given),Percent Effect,"30.3 µM, […]",15.55%
COCCN1CCN(Cc2c(C3CCNCC3)[nH]c3ncccc23)CC1.Cl,Percent Effect,"30.3 µM, […]",15.04%
Cn1cc(CN2CCc3onc(C(=O)Nc4cccnc4)c3C2)cn1,Percent Effect,"30.3 µM, […]",24.89%
CC(C)(C)C(=O)N1CCC(c2cnc(-c3cn[nH]c3)cn2)CC1,Percent Effect,"30.3 µM, […]",-18.54%
COc1ccc(Cl)cc1CS(=O)(=O)Cc1noc(C)n1,Percent Effect,"30.3 µM, […]",34.45%
COc1ccc(Cl)cc1CS(=O)(=O)Cc1nc(C)no1,Percent Effect,"30.3 µM, […]",60.61%
COc1ccc(Cl)cc1CS(=O)(=O)Cc1nc(C2CC2)no1,Percent Effect,"30.3 µM, […]",28.37%
O=C(NCCN1CCOCC1)c1cc(-c2ccccc2Cl)[nH]n1,Percent Effect,"30.3 µM, […]",-6.582%
CC(C)c1noc(CN2CCN(C(=O)c3ccncc3F)CC2)n1,Percent Effect,30 µM,25.95%
O=C1C(N2CCN(c3ccc(O)cc3)CC2)CCN1C1CCOCC1 (stereo not given),Percent Effect,"30.3 µM, […]",-7.233%
O=C(Nc1ccc(CC(=O)N2CCSCC2)cc1)NC1CCCC1,Percent Effect,"30.3 µM, […]",-9.117%
O=C(Nc1ccc(CC(=O)N2CCCC2)cc1)NC1CC1,Percent Effect,"30.3 µM, […]",15.08%
O=C(Nc1ccc(CC(=O)N2CCSCC2)cc1)NC1CC1,Percent Effect,"30.3 µM, […]",50.93%
O=C1[C@H]2CC[C@H](CN(C3CSCCSC3)C2)N1Cc1cscn1,Percent Effect,"30 µM, 30.03 µM",-11.37%
Cc1ccccc1N1CC2(CCN(Cc3nccn3C)C2)CC1=O.O=C(O)C(F)(F)F (stereo not given),Percent Effect,"30.3 µM, […]",-1.583%
Cn1ccc(CN2CCCC23CCN(Cc2nccn2C)CC3)n1.O=C(O)C(F)(F)F.O=C(O)C(F)(F)F,Percent Effect,"30.3 µM, […]",27.16%
Cn1cc(CN2CCCC23CCN(Cc2nccn2C)CC3)cn1.O=C(O)C(F)(F)F.O=C(O)C(F)(F)F,Percent Effect,"30.3 µM, […]",22.67%
CN1CC(=O)N(c2cnn(C)c2)CC12CCN(Cc1nccn1C)C2.O=C(O)C(F)(F)F.O=C(O)C(F)(F)F (stereo not given),Percent Effect,"30 µM, 30.03 µM",3.871%
CN(C)CCN1CCCC12CCN(Cc1nccn1C)CC2.O=C(O)C(F)(F)F.O=C(O)C(F)(F)F.O=C(O)C(F)(F)F,Percent Effect,"30.3 µM, […]",52.43%
Cc1ccc(N2CC3(CCN(Cc4nccn4C)C3)CC2=O)s1.O=C(O)C(F)(F)F (stereo not given),Percent Effect,"30.3 µM, […]",55.03%
Cn1ccnc1CN1CCC2(CC(=O)N(c3ccsc3)C2)C1.O=C(O)C(F)(F)F (stereo not given),Percent Effect,"30.3 µM, […]",19.56%
Cn1cc(N2CC3(CCN(Cc4nccn4C)C3)CC2=O)cn1.O=C(O)C(F)(F)F (stereo not given),Percent Effect,"30.3 µM, […]",58.91%
Cc1cccc(N2CC3(CCN(Cc4nccn4C)C3)CC2=O)c1.O=C(O)C(F)(F)F (stereo not given),Percent Effect,"30.3 µM, […]",24.22%
OC(COCc1ccccc1Cl)CN1CCC(c2ccn[nH]2)CC1 (stereo not given),Percent Effect,30 µM,17.67%
O=C(Cc1csc(-c2ccsc2)n1)N1CCN(c2cnccn2)CC1,Percent Effect,30 µM,8.045%
Cc1cc(C(=O)N2CCn3cc(CN(C)C)nc3C2)no1,Percent Effect,"30.3 µM, […]",18.85%
CC(O)CN1CCN(C(=O)c2ccn(-c3ccc(F)cc3)n2)CC1 (stereo not given),Percent Effect,"30.3 µM, […]",-32.18%
Cn1ccc(C(=O)N2CCC(Cc3cnc4[nH]ccc4c3)CC2)n1,Percent Effect,"30 µM, 30.03 µM",27.84%
CO[C@@H]1CC[C@@H](N(C)C(=O)COc2ccc(F)cc2)[C@H]1O,Percent Effect,"30 µM, 30.03 µM",-20.57%
Cc1ccc(C)c(Oc2cc(-n3nc(C)c(C#N)c3N)nc(C)n2)c1,Percent Effect,"30.3 µM, […]",6.945%
CCc1nn(-c2cc(Oc3cc(C)ccc3C)nc(C)n2)c(N)c1C#N,Percent Effect,"30.3 µM, […]",18.36%
CCc1nn(-c2cc(Oc3cc(C)ccc3C)ncn2)c(N)c1C#N,Percent Effect,"30.3 µM, […]",55.59%
NCC(=O)N1CCCC(O)(CN2CCN(c3ccccc3)CC2)CC1 (stereo not given),Percent Effect,"30.3 µM, […]",24.84%
CS(=O)(=O)CCN1CCN(c2ccc(Cl)cn2)CC1,Percent Effect,"30.3 µM, […]",0.04205%
CSCCCN1CCN(c2ccc(Cl)cn2)CC1,Percent Effect,"30.3 µM, […]",30.03%
Clc1ccc(N2CCN(CCCN3CCCCC3)CC2)nc1,Percent Effect,"30.3 µM, […]",68.75%
Cc1nc(CN2CCN(c3ccc(Cl)cn3)CC2)no1,Percent Effect,"30.3 µM, […]",51.54%
Cc1nc(CNC(=O)N2CCN(c3ccc(Cl)cn3)CC2)no1,Percent Effect,"30.3 µM, […]",-6.718%
Cc1nc(CN2CCN(Cc3nccn3C)CC2)no1,Percent Effect,"30 µM, 30.03 µM",11.72%
O=C(NCCNc1ccc(C(F)(F)F)cn1)c1ccc(Br)cc1F,Percent Effect,"30 µM, 30.03 µM",-32.97%
CN(Cc1cn[nH]c1-c1ccc(F)cc1)C(=O)CCC1CC1,Percent Effect,"30.3 µM, […]",-4.143%
CCn1cc(CN2CCC(C3CCN(C)CC3)CC2)cc1C#N,Percent Effect,"30.3 µM, […]",8.451%
COc1ccc(/C=C/CN2CCCC3(C2)CN(C)C(=O)O3)cc1 (stereo not given),Percent Effect,"30.3 µM, […]",14.77%
COC[C@@]12CC[C@@H](N3CCOCC3)C[C@H]1CCN(c1cc(C)ccn1)C2,Percent Effect,"30.3 µM, […]",28.55%
CCC(O)Cn1nc(-c2ccc(C(=O)O)cc2)cc1-c1ccc(F)cc1 (stereo not given),Percent Effect,"30.3 µM, […]",61.24%
CC(C)Cn1nc(-c2ccc(C(=O)O)cc2)cc1-c1ccc(F)cc1,Percent Effect,"30.3 µM, […]",41.19%
CCC(O)Cn1nc(-c2ccc(C(=O)O)cc2)cc1-c1cccc(F)c1 (stereo not given),Percent Effect,"30.3 µM, […]",29.44%
Fc1cccc(N2CCc3ncnc(C4CC4)c3CC2)c1,Percent Effect,"30.3 µM, […]",15.99%
COCCCN1C(=O)CC[C@H]2CN(Cc3cc4ccccc4o3)CC[C@H]21,Percent Effect,"30.3 µM, […]",10.23%
CCN1CCC(NC(=O)NC2CCOc3ccc(Br)cc32)CC1 (stereo not given),Percent Effect,"30.3 µM, […]",1.839%
CCN1CC(c2ccccc2)CC2(CCN(Cc3ncc[nH]3)CC2)C1 (stereo not given),Percent Effect,"30.3 µM, […]",35.04%
c1ccc(C2CN(C3CC3)CC3(CCN(Cc4ncc[nH]4)CC3)C2)cc1 (stereo not given),Percent Effect,"30.3 µM, […]",51.92%
CN1CC(c2ccccc2)CC2(CCN(Cc3ncc[nH]3)CC2)C1 (stereo not given),Percent Effect,"30.3 µM, […]",16.63%
Cc1ccc(F)c(OC2(C(=O)O)CCN(C(=O)C3CCCC3)CC2)c1,Percent Effect,"30.3 µM, […]",24.64%
CCOC(C)c1nc(CN2CCN(Cc3cccnc3)CC2)cs1 (stereo not given),Percent Effect,"30.3 µM, […]",14.45%
Cc1nc(CN2C[C@@H]3CN(c4ncc(F)cn4)C[C@@H]3C2=O)cs1.O=C(O)C(F)(F)F,Percent Effect,"30.3 µM, […]",0.4282%
CN1CCC(N(CCc2ccccc2)C(=O)c2cc[nH]c2)CC1,Percent Effect,"30.3 µM, […]",69.36%
CN1CCC(N(CCc2ccccc2)C(=O)c2ccoc2)CC1,Percent Effect,"30.3 µM, […]",23.03%
CN1CCC(N(CCc2ccccc2)C(=O)c2ccc(CO)cc2)CC1,Percent Effect,"30.3 µM, […]",30.31%
C[C@H]1C(=O)NC[C@H]2CN(Cc3cccc(F)c3)C[C@H]21.O=C(O)C(F)(F)F,Percent Effect,"30.3 µM, […]",4.969%
Cc1cc(CN(C)C(=O)C2CCCN(C(N)=O)C2)no1 (stereo not given),Percent Effect,"30.3 µM, […]",-0.7168%
Cn1ncc(NCc2cccc(F)c2)c(Cl)c1=O,Percent Effect,30 µM,13.08%
COc1cccc(CNc2cnn(C)c(=O)c2Cl)c1,Percent Effect,"30 µM, 30.03 µM",34.79%
CC(C)OCc1cccc(CNc2cnn(C)c(=O)c2Cl)c1,Percent Effect,30 µM,21.9%
Cn1ncc(NCc2cc(F)cc(F)c2)c(Cl)c1=O,Percent Effect,"30 µM, 30.03 µM",2.406%
COc1ccc(CNc2cnn(C)c(=O)c2Cl)cc1,Percent Effect,30 µM,56.65%
Cn1ncc(NCc2cccc(COC(C)(C)C)c2)c(Cl)c1=O,Percent Effect,"30 µM, 30.03 µM",51.11%
